# Screening results deposited in PubChem by National Center for Advancing Translational Sciences (NCATS).
# KinaseGlo FLuc = Counterscreen for Luciferase (Kinase-Glo TM) Inhibition. Luciferin 4-monooxygenase (Photuris pensylvanica), Q27757. Kinase-Glo luciferase, ATP luminescence, 8 min. 200,000 compounds, 0.28% hits. Potency, µM (top dose mostly 38.3 µM), for the others: at the top dose activity change, negative = inhibition, usual class: inhibitors; note: % is set by controls: 0 for no effect and ±100 for the full control effect; nearly all actives have a fitted effect of over 60% in size
#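 Luminescence was the read-out, taken after 8-minute incubation at ambient temperature. Luciferase turned over luciferin with 10 uM ATP in imidazole pH 7.2 buffer containing KCl, MgCl2, Tween 20 and BSA.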
# Rab9 promoter act = qHTS Assay for Rab9 Promoter Activators; Potency, µM (titrated, usually from 9.22 µM), without a hit: at the highest dose activation, negative = inhibition, actives largely listed as activators; Huh7 Rab9 promoter-luciferase reporter, luminescence, 24 h; AID 485297, 2010; 320,000 compounds, 2.8% hits; note: % of control where 0% means no effect; nearly all actives have a fitted effect of over 60% in size
#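 Huh7 cells stably carrying a Rab9 promoter-luciferase reporter, 1500 cells per well in OP-MEM I with 10% FBS, treated with compound 24 hours at 37C. Luciferase activity read by luminescence after 10 minutes with Amplite reagent.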
# FLuc counter = qHTS profiling assay for firefly luciferase inhibitor/activator using purifed enzyme and Km concentrations of substrates (counterscreen for miR-21 project); Luciferin 4-monooxygenase (Photinus pyralis), P08659; purified FLuc, Km substrates, luminescence inhibition; Potency, µM (top dose mostly 57.5 µM), without a hit: at the highest dose activity change, negative = inhibition, actives largely listed as inhibitors; 360,000 compounds, 6.9% hits; AID 588342, 2011;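 note: plate controls were vehicle for no effect and reference inhibitor for full effect; nearly all actives have a fitted effect of over 55% in size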
# Target sequence (P08659 whole entry, looked up): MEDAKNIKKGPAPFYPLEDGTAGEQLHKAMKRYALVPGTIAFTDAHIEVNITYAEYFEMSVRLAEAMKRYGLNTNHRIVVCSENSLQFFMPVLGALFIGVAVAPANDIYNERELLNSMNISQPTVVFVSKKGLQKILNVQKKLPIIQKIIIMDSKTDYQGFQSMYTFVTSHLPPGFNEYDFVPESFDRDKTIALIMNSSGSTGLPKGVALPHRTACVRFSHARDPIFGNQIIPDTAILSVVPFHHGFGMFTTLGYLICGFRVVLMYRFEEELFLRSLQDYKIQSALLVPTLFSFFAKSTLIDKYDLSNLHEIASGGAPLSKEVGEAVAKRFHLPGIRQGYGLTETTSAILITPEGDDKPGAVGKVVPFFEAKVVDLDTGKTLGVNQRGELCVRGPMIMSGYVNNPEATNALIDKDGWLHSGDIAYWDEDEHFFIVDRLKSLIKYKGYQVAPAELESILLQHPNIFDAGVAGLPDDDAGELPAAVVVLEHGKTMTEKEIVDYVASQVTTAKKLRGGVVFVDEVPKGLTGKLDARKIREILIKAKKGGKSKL
#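 Purified P. pyralis luciferase, 10 nM final, with Km-level 10 uM D-luciferin and 10 uM ATP in 50 mM Tris acetate pH 7.5, 10 mM Mg acetate, 0.01% Tween-20, 0.05% BSA; 6-point qHTS titration about 60 µM downward; luminescence read.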
# NPC1 prom act = qHTS Assay for NPC1 Promoter Activators | Huh7 NPC1 promoter luciferase reporter, 24 h | Potency, µM (top dose mostly 9.22 µM), for the others: at the top dose activation, most hits filed as activators | 320,000 compounds, 2.4% hits; note: % of control where 0% means no effect; nearly all actives have a fitted effect of over 60% in size
#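 Huh7 cells stably carrying NPC1 promoter–luciferase, plated in Opti-MEM with 10% FBS for 2 h, were exposed to compound in DMSO for 24 h at 37 °C; luciferase reagent was added for 10 min and luminescence read.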
# ELG1 genotox = qHTS screen for small molecules that induce genotoxicity in human embryonic kidney (HEK293T) cells expressing luciferase-tagged ELG1 | HEK293T ELG1-luciferase reporter, luminescence, 16 h | Potency, µM (highest dose often 46 µM), for the others: at the highest dose activity change, positive = activation, usual class: activators | 330,000 compounds, 1.3% hits | AID 504466, 2011; note: % of control where 0% means no effect; nearly all actives have a fitted effect of over 60% in size
#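 Cells (2,000/well) expressing the ELG1-luciferase fusion are dosed by pin tool and kept 16 hr at 37 °C, 5% CO2. Signal comes from ONE-Glo luciferase reagent after 30 min at room temperature.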
# SMN2 splice enh = qHTS Assay for Enhancers of SMN2 Splice Variant Expression | Potency, µM (series often up to 46.1 µM), without a hit: top-dose activity change, positive = activation, most hits filed as activators | AID 1458, 2008 | HEK293 SMN2-luciferase splicing reporter, luminescence, 30-36 h | 210,000 compounds, 2.8% hits; note: % of control where 0% means no effect; nearly all actives have a fitted effect of over 55% in size
#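 qHTS luciferase splicing reporter: luminescence rises when SMN2 exon 7 is included in transfected HEK293 cells. Compound exposure lasted 30-36 h at 37C, with 4.5 mM final sodium butyrate as control, followed by a ONE-Glo read.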
# The depositor's hits bear a star; ? = inconclusive; / = no result given; [ ] = another dose, or the depositor's remark. A selection: hits, their analogues and other compounds. The true share with any hit is near 7.3%. Calls come from the whole dose curve; as a rule, active = well fitted curve in the direction sought with a large enough effect; inconclusive = small, poorly fitted or top-dose-only effect, or another doubt; inactive = no such curve, though single readings can be large; an effect the other way counts as inactive or inconclusive. Potency is the fitted concentration of half-maximal effect.
SMILES,KinaseGlo FLuc,Rab9 promoter act,FLuc counter,NPC1 prom act,ELG1 genotox,SMN2 splice enh
COc1cc(-c2nc(-c3ccccn3)no2)cc(OC)c1OC,9%,28%,?,?,?,17%
Cc1ccccc1CSc1nnc(C)n1N,3%,8%,-2%,-1%,3%,/
O=S1(=O)CCN(Cc2csc(-c3cccs3)n2)CC1,/,1.8µM*,19µM*,1.3µM*,?,/
CC1Cc2ccccc2N1C(=O)COC(=O)/C=C/c1ccc(F)cc1 (stereo unspecified),/,-1%,4%,-7%,1%,/
Cc1ccc(Cl)cc1NC(=O)CCc1c(C)nc2c3cccnc3nn2c1C,/,/,0%,/,/,-34%
N#Cc1cccc(NC(=O)C2CCN(S(=O)(=O)c3ccc4[nH]c(=O)ccc4c3)CC2)c1,/,/,3%,/,/,/
COc1cc(/C=C2/C(=O)NN(c3ccc(Cl)cc3)C2=O)cc(OC)c1O,/,-2%,12µM*,0%,0%,/
Cc1nc2cc(-c3ccccc3)[nH]n2c(=O)c1C,/,?,13µM*,-35%,21µM*,/
CCCOc1ccc(-c2nnn(CC(=O)N3CCCC(C)C3)n2)cc1 (stereo unspecified),/,-2%,15µM*,-2%,0%,/
CCc1ccc(CC2S/C(=C(\C#N)C(C)=O)NC2=O)cc1 (stereo unspecified),1%,-9%,?,3%,-7%,11µM*
COC(=O)c1cccc(NC(=O)/C=C/c2ccc3c(c2)OCO3)c1,-8%,2.5µM*,1.3µM*,2.8µM*,-8%,-94%
CCCc1cc(=O)[nH]c2nnc(SCC(=O)Nc3ccc(C(C)=O)cc3)n12,/,1%,1%,-3%,1%,/
C[C@H]1Cc2c(-c3ccccc3)nc3c(c2CO1)CN(S(=O)(=O)c1ccc(C#N)cc1)CC3,-8%[7.66 µM],/,/,/,/,6%[9.22 µM]
O=c1oc2ccccc2cc1-c1cn2cc(Cc3ccc(F)cc3)sc2n1,/,/,3%,/,/,16%
O=C(NCCSC1CCCCC1)c1ccccc1,-2%,?,?,29%,?,?
COc1cccc(NC(=O)c2ccccc2F)c1,/,3.5µM*,6µM*,4µM*,4.6µM*,/
CC(=O)Nc1ccc(N=NC2C(=O)N(C(N)=S)N=C2C)cc1 (stereo unspecified),/,?,12µM*,?,?,/
CCOc1ccc(NC(=O)Nc2ccccc2C(N)=O)cc1,7.1µM*,0%,1.2µM*,8%,2%,6%
O=C(CSCc1cccc(F)c1)N1CCN(c2ccccc2)CC1,-1%,?,13µM*,3.2µM*,13µM*,13µM*
Cc1ccc(CNC(=O)CSc2cc(C)[nH]c(=O)n2)cc1,/,/,-13%,/,/,/
COc1ccccc1/C=C/C(=O)c1c2c(c(C)[nH]c1=O)CCCC2,1%,-30%,-7%,0%,-5%,-54%
CCc1ccc(-n2nc(CO)c(C(=O)NC)n2)cc1,/,/,15µM*,/,/,?
CCn1ccc(C(=O)Oc2ccc(C(C)C)cc2)n1,0%,-3%,2.7µM*,0%,?,1%
Cc1ccc(NC(=S)NC(=O)c2ccccc2)cc1NC(=S)NC(=O)c1ccccc1,/,1.8µM*,-17%,?,?,/
O=C(N=Nc1c(O)[nH]c2ccc([N+](=O)[O-])cc12)c1ccccc1Cl,/,8%,-16%,14%,0%,/
SMILES,KinaseGlo FLuc,Rab9 promoter act,FLuc counter,NPC1 prom act,ELG1 genotox,SMN2 splice enh
COc1ccccc1NC(=O)/C=C1\NC(=O)CS1,-23%,1%,-15%,-2%,5%,22%
Cc1ccc(Cc2cn3cc(-c4ccc(F)cc4)nc3s2)cc1,/,/,0.76µM*,/,/,?
O=C(Nc1ccc(Br)cc1)c1ccc2ncsc2c1,/,0.35µM*,5.4µM*,0.4µM*,1.6µM*,/
O=C(Nc1onc2c1CCCC2)c1ccc(Cl)cc1,/,/,1.9µM*,/,/,8.9µM*
O=C(Nc1cccc(S(=O)(=O)Nc2ccc(Cl)cc2)c1)c1cc2c(s1)CCCC2,5%,1%,15µM*,-3%,-7%,-68%
COc1ccccc1N1CCN(C(=O)/C=C/c2ccc3c(c2)OCO3)CC1,-2%,1%,-9%,-3%,-6%,-10%
NC(=O)C1(N2CCCCC2)CCN(c2nc(-c3ccc(Br)cc3)cs2)CC1,-2%,-2%,0%,0%,-2%,-42%
O=C(c1ccccc1)c1cc2ccccc2o1,1%,?,15µM*,?,?,-6%
CC1=C(C(N)=O)C(c2cccc(C)c2)n2nc(-c3cccc(C)c3)nc2N1 (stereo unspecified),/,/,-12%,/,/,2%
Cc1ccccc1NC(=O)Nc1ccccc1C(=O)NCc1ccccc1,0%,0%,-14%,2%,-1%,4%
Cc1cccc(-n2ncc3c(NCCOCCO)ncnc32)c1,/,/,19µM*,/,/,/
CC(=O)c1cnc2cc(C)nn2c1C,-1%,3%,-2%,-5%,1%,-10%
COc1cc(/C=C2\SC(c3ccc(C)cc3)=NC2=O)cc(OC)c1OC,2%,-6%,2%,-2%,0%,24%
COc1ccc(CCNC(=O)c2cnc3ccc(C)cn3c2=O)cc1OC,/,/,-2%,/,/,-7%
COc1ccccc1NC1=C(C)C(=O)CC1,-2%,-5%,-2%,-4%,21µM*,18µM*
CCNS(=O)(=O)c1ccc(NC(=O)Nc2ccc3c(c2)OCO3)cc1,/,9%,?,13%,9%,/
O=C(OCC(=O)N1CCc2ccccc21)c1cccnc1Cl,-10%,5%,11µM*,18%,?,2%
CCc1ccc2nc(/N=C(\N)NC(=O)c3ccccc3)nc(C)c2c1,/,?,6µM*,23%,4%,/
CCN1CCN(CC(=O)Nc2nc3ccc(OC)cc3s2)CC1,-1%,-5%,0%,0%,0%,2%
c1ccc(CSc2ccc(-c3cccs3)nn2)nc1,-3%,2.2µM*,24µM*,3.5µM*,17%,16µM*
O=C(COc1ccccc1)Nc1ccc(Cl)cn1,-3%,?,19µM*,25%,?,/
COC(=O)c1ccc(CSc2nnc3c(n2)[nH]c2ccccc23)cc1,/,-4%,-1%,-2%,1%,/
C/C(=N/NC(=O)c1cccs1)c1cccs1,/,2.5µM*,11µM*,?,?,/
O=C(NC(=S)Nc1ccc(CN2CCOCC2)cc1)c1cc2ccccc2o1,1%,19%,-2%,6%,15%,7%
